aSyn UTR act = Activators working through SNCA 5'UTR binding (MLPCN); alpha-synuclein 5'UTR reporter, activators screen; activity score, % (tested at 7.5 µM), hits read low; 300,000 compounds, 7.1% hits; in the data active = activity score below about -60%
The depositor's hits bear a star. These entries were drawn from the full list.

SMILES | aSyn UTR act
Nc1ccc2oc3ccccc3c2c1 | -101*
O=C(NC1CCOC1)c1cc(COc2cccc(C(F)(F)F)c2)on1 (stereo not drawn) | -67*
O=C(CNC(=O)c1ccc(Cl)cc1)c1ccccc1 | -100*
CN[C@H]1CCc2cc(OC)c(OC)c(OC)c2-c2ccc(OC)c(=O)cc21 | 90
COc1ccc(N2C(=S)NC3N2C(=S)NC3(C)c2ccccc2)cc1 (stereo not drawn) | -93*
CCOC(=O)N1CCN(S(=O)(=O)c2ccc(C(=O)NNc3nc4c(C)cc(C)cc4s3)cc2)CC1 | 71
C/C(=N\Nc1cccc2cccnc12)c1ccc(N)cc1 | -93*
COc1cccc2cc(-c3ccnc(=S)[nH]3)oc12 | -74*
COc1ccc(NS(=O)(=O)c2cc(-c3cnc(C4CC4)o3)ccc2C)cc1 | 82
C1CCN=C(Nc2nc3c(s2)CCCC3)CC1 | -139*
Cc1c(NC(=S)Nc2ccccc2C(F)(F)F)cccc1[N+](=O)[O-] | -65*
CC(=O)c1ccc(OCc2ccccc2)c(C)c1O | -108*
C/C(=N/NC(=O)c1ccccn1)c1ccncc1 | -116*
CCN(CC)c1ccc2cc(NC(=O)CCC(=O)O)c(=O)oc2c1 | 120
COc1ccc2nc(C)cc(Nc3ccc(N4CCN(C)CC4)cc3)c2c1 | -87*
c1ccc(CSc2nnc(-c3cccs3)o2)cc1 | -170*
CCCCCC(=O)Nc1ccc(N2CCN(CC)CC2)c(Cl)c1 | -152*
CN1CCN(C(=S)c2ccc(-c3cccc(Cl)c3Cl)o2)CC1 | -113*
Cc1nc(-c2ccccc2)sc1C(=O)Nc1ccccc1F | -66*
Cc1csc(NC(=O)Nc2cccc(Cl)c2)n1 | -203*
c1ccc(CSc2ccc(-c3cccnc3)nn2)cc1 | -117*
CCOc1ccc(N=C/C=C/c2ccccc2)c(O)c1 | -67*
CCN(CC)Cc1c(C(=O)N/N=C/c2ccc(OCc3ccccc3C)cc2)nnn1-c1nonc1N | -87*
CN(C)c1ccc(NC(=O)C2C3C=CC(C3)C2C(=O)O)cc1 (stereo not drawn) | -73*
FC(F)Sc1ccc(NC(=S)NC2CCCCC2)cc1 | -109*
SMILES | aSyn UTR act
Cc1cccc2sc(N(CCCN(C)C)C(=O)CCc3ccccc3)nc12 | 62
Cc1cccc(/C=C/C(=O)c2ccc(N3CCOCC3)cc2)c1 | -114*
CCCC(=O)Nc1nc(-c2ccccc2)ns1 | -152*
CC(C)(C)C1CCc2onc(C(=O)Nc3cccc(O)c3)c2C1 (stereo not drawn) | -92*
O=C(Cc1ccccc1)Nc1ccc(N2CCCCC2)cc1 | -67*
CC1CCN(C(=O)CNC(=O)c2ccc(Cl)cc2Cl)CC1 | -81*
COc1ccc2c(c1)C(C)=CC(C)(C)N2S(=O)(=O)c1ccc(NC(C)=O)cc1 | 71
Cc1ccc(C2CCN(C(=O)Nc3ccc(F)cc3)C2)cc1 (stereo not drawn) | -125*
Cc1ccc(CNC(=O)Cc2ccc(-c3ccccc3)cc2)cc1 | 73
CSc1ccc(/C=N/NC(=O)c2sccc2C)cc1 | -89*
Cc1ccc(S(=O)(=O)N2CCCC(C(=O)Nc3ccc(NC(=O)c4ccccn4)cc3)C2)cc1 (stereo not drawn) | -74*
Cc1cccc(C)c1OCc1cc(C(=O)N2CCC(c3ccccc3)CC2)no1 | -80*
CC1=NN(C(N)=S)C(=O)C1N=Nc1ccc(Cl)cc1Cl (stereo not drawn) | -184*
CN(C)/C=N/c1sc2c(c1C#N)CCCCC2 | -124*
Cc1ccc(/C=N/NC(=O)c2cc(-c3cccnc3)nc3ccccc23)cc1 | 81
COC(=O)c1sccc1-c1ccc(C(=O)Nc2cccnc2)o1 | -76*
O=C(Nc1cccc(NC(=O)c2cccs2)c1)c1ccc([N+](=O)[O-])o1 | -69*
CCCCCc1ccc(-c2ccc(OC)cc2)nc1 | -123*
O=C(COC(=O)c1cccnc1Cl)Nc1nc(-c2ccccc2)cs1 | -63*
O=S(=O)(c1ccc(Cl)cc1)c1snnc1-c1ccccc1 | 116
S=C(c1ccc(-c2ccc(Cl)cc2Cl)o1)N1CCCC1 | -140*
O=C(NCc1ccccc1Cl)c1cc2ccccc2oc1=O | -144*
O=C(N/N=C\c1ccc(Cl)s1)C1COc2ccccc2O1 (stereo not drawn) | -67*
O=C(Nc1ccc2c(c1)OCO2)Nc1cnccn1 | -98*
Cc1ccc2c(c1)COc1c3ccc(C(=O)N[C@@H](CO)C(C)C)cc3nn1-2 | -144*
SMILES | aSyn UTR act
N/C(=N\OC(=O)c1ccc([N+](=O)[O-])cc1)c1cccnc1 | -92*
O=[N+]([O-])c1ccc(N2CCc3ccccc3C2)nc1 | -66*
Cc1cc(C(=O)N/N=C2\CC(=O)c3ccccc32)c(C)n1-c1ccccc1 | -112*
Cc1cccc(NC(=O)Nc2ccc(Cl)cc2)n1 | -99*
COc1cccc2cc(CC(=O)c3cc(C)ccc3C)c(=O)oc12 | -116*
O=C(Nc1cccnc1Cl)c1noc2c1CCc1ccccc1-2 | -124*
Cc1oc(C(C)(C)C)cc1C(=O)Nc1cccc(C(=O)O)c1 | -114*
c1ccc(-c2csc(Nc3ccccn3)n2)cc1 | -107*
Cc1ccc(-n2c(C)cc(C(=O)COC(=O)c3c(C)noc3C)c2C)cc1 | -199*
O=C(COc1cc(Cl)ccc1Cl)Nc1ccc2c(c1)CCC2 | -64*

Bioassay records deposited in PubChem BioAssay by Broad Institute.
